Shiga inhibitor: inhibitors of Shiga toxin in Vero cells; Vero cells, Shiga toxin protein synthesis inhibition reporter; inhibition, % at 38.7 µM; 290,000 tested, 9.2% active; in the data active means inhibition mostly above about 28%, no sharp cut-off; inactive means mostly below about 43%; further: 0% is about no effect
AmpC detergent: blocks E. coli AmpC beta-lactamase in detergent assay; AmpC hydrolysis of nitrocefin, absorbance 480 nm, 0.01% Triton; AID 485294; 370,000 tested, 0.041% active; Potency, µM (titrated, usually from 114 µM), inactives show at the highest dose activity change, negative = inhibition, actives largely listed as inhibitors; P00811;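 further: potency means the concentration at half of the fitted maximal effect; 0% = no-compound wells and -100% = no-enzyme wells; nearly all actives have a fitted effect of over 25% in size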
Target sequence (P00811 whole entry, looked up): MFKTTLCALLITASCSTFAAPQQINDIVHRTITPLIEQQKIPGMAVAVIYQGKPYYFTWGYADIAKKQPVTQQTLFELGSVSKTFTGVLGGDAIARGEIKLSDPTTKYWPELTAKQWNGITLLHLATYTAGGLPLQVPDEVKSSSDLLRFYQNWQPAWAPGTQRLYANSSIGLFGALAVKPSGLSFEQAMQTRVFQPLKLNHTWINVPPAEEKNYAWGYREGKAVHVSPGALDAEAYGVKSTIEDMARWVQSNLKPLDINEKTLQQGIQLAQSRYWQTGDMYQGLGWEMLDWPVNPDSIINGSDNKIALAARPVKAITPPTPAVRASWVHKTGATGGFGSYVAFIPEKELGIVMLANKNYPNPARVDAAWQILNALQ
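AmpC (5.3 nM in the dispensed reagent) in 20 mM phosphate pH 7.0 with 0.01% (detergent screen) or 0.0001% Triton X-100 was preincubated with compounds for 15 min at room temperature. Nitrocefin was then added from an 800 uM solution, and hydrolysis was followed at 480 nm.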
AmpC no deterg: AmpC beta-lactamase inhibition without detergent; Potency, µM (highest dose often 57.1 µM), for inactives: top-dose activity change, negative = inhibition, most hits filed as inhibitors; 330,000 tested, 0.52% active; P00811; AmpC nitrocefin hydrolysis, absorbance 480 nm, 0.0001% Triton; AID 485341;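 further: potency means the concentration at half of the fitted maximal effect; plate controls were no compound for no effect and no enzyme for full effect; nearly all actives have a fitted effect of over 20% in size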
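20 mM phosphate pH 7.0 + 0.01% (detergent screen) or 0.0001% Triton X-100; 5.3 nM AmpC reagent; cpd preinc 15 min RT; nitrocefin (800 uM stock) to start; A480 q20 s × 4 min; Activity was normalised to no-enzyme and no-compound control wells.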
NS1 function inh: inhibitors of influenza NS1 protein function; Potency, µM (highest dose often 46.1 µM), for the others: top-dose activity, positive = more growth; 270,000 tested, 0.4% active; calls by dose curve; further: potency means the concentration at half of the fitted maximal effect; actives are rising curves; nearly all actives have a fitted effect of over 50% in size
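S. cerevisiae expressing influenza A NS1, grown in glucose, washed, then diluted 1:100 into pH 6.0 -URA galactose medium with 23 nl compound. Growth recovery read as OD600; NS1-free strain serves as control.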
Cycloheximide cs: affects cycloheximide protein synthesis inhibition readout, counter-screen | cell reporter, cycloheximide protein synthesis inhibition counterscreen | max response, % | 300,000 tested, 12% active; in the data active means max response mostly above about 13%, no sharp cut-off; inactive means mostly below about 14%; further: read at 38.3 µM for the half of the compounds with a filed dose; 0% is about no effect
Numbers without * were called inactive; ? = inconclusive; / = no result shown; + = active, no number; ! = not confirmed by another sample; [ ] = dose if it differs, or a comment. The sample as a whole holds a higher share of hits than the screen did. Unless noted, the call rests on the fitted dose curve; in most records, active means well fitted curve in the direction sought with a large enough effect; inconclusive means small, poorly fitted or top-dose-only effect, or another doubt; inactive means no such curve, though single readings can be large; an effect the other way counts as inactive or inconclusive.

SMILES | Shiga inhibitor | AmpC detergent | AmpC no deterg | NS1 function inh | Cycloheximide cs
CC(C)C[C@@H]1NC(=O)[C@H](Cc2ccc(O)cc2)NC(=O)[C@H](CCC(N)=O)NC(=O)c2cc([N+](=O)[O-])cc(I)c2NCC[C@@H](C(N)=O)NC1=O | 5.5 | ? | 17.5% | -25.0% | -4.6
COC(=O)C1=CN(c2ccc(F)cc2)C=C(C(=O)OC)C1c1ccc(O)cc1 | 27.0 | -0.5% | 0.8% | -4.0% | 7.4
S=C(NCc1ccco1)Nc1ccccc1Cl | 33.0 | 5.6% | -18.6% | 0.3% | 20.3*
O=C(OCc1nc2ccccc2s1)c1cccc(S(=O)(=O)N2CCOCC2)c1 | 108.3* | -10.5% | 47.5% | -10.8% | 37.1*
CNC(C)C#Cc1ccc2sc3cccc(OC)c3c(=O)c2c1 (stereo unspecified) | 19.5* | -10.1% | 124.5% | 9.1% | 12.1*
O=C(Nc1ccc(Cl)c(Cl)c1)Nc1ccc([N+](=O)[O-])cn1 | 9.5 | -3.2% | -17.5% | -0.4% | 10.1
N#C/C(=N\Nc1ccc(Cl)c(Cl)c1)C(=O)C1CC1 | 65.2 | -7.1% | -21.5% | -128.5% | 34.9*
O=C(Nc1sc2c(c1C(=O)O)CCCCC2)c1cccs1 | 128.6* | -1.5% | -26.1% | / | 66.0*
CCOC(=O)c1ccc(-c2ccc(C=O)o2)cc1 | 80.1* | -6.9% | -3.4% | -86.2% | 48.1*
CSc1ncc2c(n1)-c1ccccc1N(Cc1ccccc1C)S2(=O)=O | / | -0.4% | / | / | /
CN(C)c1ccc(N=Cc2nc(-c3ccccc3)oc2O)cc1 | 17.2 | -8.8% | -31.3% | -6.2% | 10.9
Cc1ccc(O)c(C(=O)CC(=O)c2cccc(F)c2)c1 | 60.6* | -5.1% | 20µM* | -163.2% | 37.8*
O=C(/C=C/c1ccco1)NCc1ccc(F)cc1 | 19.7 | -8.4% | -27.8% | / | 18.6*
O=C(c1cc(-c2ccccc2O)on1)N1CCOCC1 | 79.6* | -13.5% | -6.6% | 0.5% | 31.0*
O=c1c2ccccc2nc(/C=C/c2c[nH]c3ccccc23)n1CCO | 64.6* | 7.8% | 6.6% | -2.1% | 37.8*
COCC(C)n1c(SCC(=O)Nc2sccc2C(N)=O)nc2ccccc2c1=O (stereo unspecified) | / | -4.8% | -20.0% | / | /
O=C(NCC1CCCO1)C1CCCN1C(=O)Nc1ccc(Cl)c(Cl)c1 (stereo unspecified) | -10.2 | -4.7% | -14.6% | 7.4% | -4.0
C[N+]1(CCCC[N+]2(C)CCCCCCC2)CCCCCCC1 | / | / | / | -2.7% | /
COc1cc(-c2cc(OC)c3c(C)oc(C)c3c(=O)c2)ccc1OC(=O)c1ccccc1F | / | 22.0% | / | / | /
Cc1n[nH]c(C)c1CCC(=O)N/N=C/c1c[nH]c2ccccc12 | 30.3 | 2.5% | -4.3% | 1.3% | 2.0
O=[N+]([O-])c1ccccc1N/N=C1\CC2CC=CC12 (stereo unspecified) | 108.3* | 6.4% | -33.7% | / | 30.7*
N=c1c2c(ncn1Cc1ccco1)Oc1cc(O)ccc1C2c1ccccc1 (stereo unspecified) | -5.8 | -5.4% | -44.7% | 7.7% | -1.4
COc1ccc(C2=NOC(C(=O)N3CCCc4ccccc43)C2)cc1 (stereo unspecified) | 40.1 | 3.1% | -6.2% | -138.1% | 22.6*
Nn1c(SCC(=O)Nc2ccc(F)cc2)nnc1-c1ccccn1 | -9.8 | 2.9% | -7.3% | 9.5% | -2.5
COc1ccc(C(=O)Nc2ccc([N+](=O)[O-])cn2)c(OC)c1 | 107.3* | -6.7% | -26.0% | 7.7% | 35.6*
SMILES | Shiga inhibitor | AmpC detergent | AmpC no deterg | NS1 function inh | Cycloheximide cs
O=C(NCc1ccccc1)c1n[nH]nc1-c1ccccc1O | 50.2 | -18.2% | -16.9% | -2.5% | 18.0*
O=C(NN=Cc1ccc(F)c(F)c1)c1ccc(NS(=O)(=O)c2cccs2)cc1 | / | / | -35.8% | / | /
Cc1cc(N2CCCCC2)ccc1C=C1C(=O)N(C)C(=S)N(C)C1=O | 2.2 | -1.7% | -28.5% | 2.3% | -1.7
CC1Cc2nc(SCC(N)=O)n(Cc3ccccc3)c(=O)c2S1 (stereo unspecified) | -4.7 | 4.8% | -22.4% | 9.6% | -5.6
Cc1ccc(CSCC(=O)N(C)CC(=O)Nc2ccccc2C(F)(F)F)cc1 | / | -0.7% | 19.6% | / | /
CC(=O)N1CCN(c2nc3c(F)cc(F)cc3s2)CC1 | / | 0.0% | / | / | /
COc1ccc(NC(=O)c2cc3c([nH]c4ccccc43)c(C)n2)cc1 | 16.2 | -7.1% | 8.91µM* | -7.0% | -1.0
COc1ccccc1-c1nc(SCC(=O)Nc2ccc(C)c(C)c2)n[nH]1 | / | 28.8% | / | / | /
Cc1ccc(C(=O)Nc2ccc3oc(-c4cc(Br)ccc4Cl)nc3c2)cc1 | / | 12.8% | / | / | /
CN(C)c1ccc(N=c2sc3ccccc3n2C)cc1 | 88.9* | -1.8% | 29.4% | 4.7% | 54.1*
O=C(N/N=C/C(Cl)=C/c1ccccc1)c1cnccn1 | 57.3* | -1.2% | -13.5% | -5.6% | 27.0
COc1ccc(/C(C)=N/Nc2nc3ccccc3nc2C)cc1 | 76.0* | -3.8% | 12.5% | 1.4% | 45.3*
Cc1c2cnn(-c3ccccc3)c(=O)c2c(C)n1CC(=O)NCc1ccccc1Br | / | 15.7% | / | / | /
Cc1cccc(NC(=O)CCNS(=O)(=O)c2cccc3nsnc23)c1 | -12.3 | -0.7% | -11.8% | -26.3% | 1.4
O=C1NCC2=C1C(c1ccc(Br)cc1)Nc1ccccc1N2 (stereo unspecified) | 77.4* | -2.3% | -9.5% | -22.5% | 21.9*
CN(C)c1ccc(S(=O)(=O)N2CCCCC2)cc1NC(=O)COc1ccccc1F | 15.5 | 0.6% | -28.7% | ? | -4.8
COc1cc(CCNC(=O)CCCn2c(=O)c3cccn3c3cccnc32)cc(OC)c1OC | -10.9 | -9.9% | 17.3% | -16.8% | -3.9
Cc1ccc(NC(=O)CSCC(=O)NCCc2ccccc2)cc1 | -3.8 | -8.3% | 1.3% | -2.3% | 1.7
CC(=O)N(Cc1ccco1)Cc1cc2cccc(C)c2n2nnnc12 | -6.6 | 5.9% | -14.6% | / | -3.0
O=C(Nc1nc(-c2ccc([N+](=O)[O-])cc2)cs1)c1c(F)cccc1F | 30.8 | -1.8% | -11.8% | 13.3% | -1.9
COc1cccc(C2=CC(c3ccc(C)cc3)n3ncnc3N2)c1 (stereo unspecified) | 17.5 | ? | -25.4% | -15.7% | -0.8
Cc1cc(/C=C(\C#N)C(=O)OCC(=O)Nc2ccc(OC(F)F)cc2)c(C)n1CC(C)C | 32.3 | -8.3% | -32.5% | ? | 26.2*
CC(C)(C)c1ccc(-c2csc(NNC3=NCCCCC3)n2)cc1 | 29.8 | 6.1% | 35.6% | 1.9% | 20.0*
Cc1ccc(SCCNC(=O)/C=C/c2cccc([N+](=O)[O-])c2)cc1 | -12.9 | ? | -13.8% | -27.2% | -0.8
CC(C)(C)NS(=O)(=O)c1ccc(Oc2ncc(C(F)(F)F)cc2Cl)cc1 | 1.1 | -5.4% | 5.01µM* | -23.3% | -3.4
O=C(Nc1ccc(-c2ccccc2)cc1)c1ccccc1 | / | -25.0% | -12.7% | 3.6% | -3.2
CCCCN1C(=O)C(O)(CC(=O)c2ccc(CC)cc2)c2cc(Br)ccc21 (stereo unspecified) | / | -6.6% | / | / | /
O=[N+]([O-])c1cc(Cl)cc(/C=N/Nc2nc3ccccc3s2)c1O | 41.1* | -7.0% | -26.7% | -1.5% | 32.5*
O=C(CSc1ccccc1)Nc1ccccc1C(=O)O | 87.5* | -0.1% | / | 5.3% | 27.1*

Source: PubChem
